# Several values for one entry are separate records, joined by “and”; a condition that tells them apart may be missing. Equal entries are not always repeated. Records with an inconclusive call do not appear. The source holds several records for some structures; these can differ, active in one and inactive in another. Activity calls are given as the source filed them. Rule for the calls, unless noted: active = hit-call score of the fitted dose curve at least 0.9, where 1 is the maximum; inactive = score below 0.9.
# Legend:
# [1] = ATG_TCF_b_cat_CIS: Attagene CIS-FACTORIAL HepG2 Assay for human T-Cell-Factor with beta-catenin (TCF/b-cat) (AID 2282965); conditions: HepG2 TCF/beta-catenin cis-reporter transcription, actives raise or lower the signal
# In short: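 Cells of the HepG2 line carry transiently transfected reporter units whose promoters respond to endogenous factors. Twenty-four hours post-dosing, reporter mRNA induction is measured by fluorescent RT-PCR and capillary electrophoresis, with DMSO as baseline.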
# [2] = ATG_TGFb_CIS: Attagene CIS-FACTORIAL HepG2 Assay for human Transforming Growth Factor (TGF) (AID 2282967); conditions: HepG2 Attagene CIS TGFb reporter, mRNA transcription; actives raise or lower the signal
# In short: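 HepG2 cells transiently transfected with cis-promoter-driven multiple reporter units measure endogenous TF activity; reporter mRNA quantified at 24 h by RT-PCR, FAM labeling, HpaI digestion and capillary electrophoresis. Bidirectional fit vs DMSO.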
# [3] = ATG_VDRE_CIS: Attagene CIS-FACTORIAL HepG2 Assay for human Vitamin D Receptor Element (VDRE) (AID 2282968); conditions: HepG2 VDRE cis-reporter transcription, actives raise or lower the signal
# In short: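 Transient MRTU transfection of HepG2, 24 h compound exposure. Readout: reporter transcripts via RT-PCR and capillary electrophoresis, fluorescence. Bidirectional fit vs DMSO.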
# [4] = biological target: Estrogen receptor (Homo sapiens) (UniProt P03372); experiment: ATG_ERa_TRANS: Attagene TRANS-FACTORIAL HepG2 Assay for human Estrogen Receptor alpha (ERa) (AID 2282970; active = hit-call score of the fitted dose curve at least 0.9, where 1 is the maximum); conditions: HepG2 Attagene TRANS ERa GAL4 reporter, mRNA
# Chain of Estrogen receptor (Homo sapiens) (P03372 whole entry, looked up, the tested form may be a part): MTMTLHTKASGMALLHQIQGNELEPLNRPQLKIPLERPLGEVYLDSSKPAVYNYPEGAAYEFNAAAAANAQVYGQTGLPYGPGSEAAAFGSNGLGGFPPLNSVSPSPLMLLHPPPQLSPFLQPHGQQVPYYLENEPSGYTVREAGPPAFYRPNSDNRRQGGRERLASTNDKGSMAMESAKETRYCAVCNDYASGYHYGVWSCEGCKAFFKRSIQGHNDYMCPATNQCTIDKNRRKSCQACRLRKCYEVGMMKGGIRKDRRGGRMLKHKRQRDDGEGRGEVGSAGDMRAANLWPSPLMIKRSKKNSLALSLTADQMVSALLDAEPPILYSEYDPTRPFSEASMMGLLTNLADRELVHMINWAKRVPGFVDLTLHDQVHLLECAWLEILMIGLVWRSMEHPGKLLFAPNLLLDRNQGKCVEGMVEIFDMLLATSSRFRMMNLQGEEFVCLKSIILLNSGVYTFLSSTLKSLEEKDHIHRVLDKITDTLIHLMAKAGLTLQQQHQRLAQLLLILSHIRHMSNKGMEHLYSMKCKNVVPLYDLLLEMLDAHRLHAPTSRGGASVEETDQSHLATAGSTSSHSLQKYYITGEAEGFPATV
# In short: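 One of 30 multiplexed endpoints from a HepG2 TRANS system, this one reports ERa-Gal4-driven reporter mRNA. Transcripts were quantified 24 hours post-dosing by fluorescent RT-PCR and capillary electrophoresis, with activity scored as induction over DMSO.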
# [5] = biological target: Steroid hormone receptor ERR1 (Homo sapiens) (UniProt P11474); experiment: ATG_ERRa_TRANS: Attagene TRANS-FACTORIAL HepG2 Assay for human Estrogen-Related Receptor alpha (ERRa) (AID 2282971; active = hit-call score of the fitted dose curve at least 0.9, where 1 is the maximum); conditions: HepG2 Attagene TRANS reporter, ERRa transactivation
# Chain of Steroid hormone receptor ERR1 (Homo sapiens) (P11474 whole entry, looked up, the tested form may be a part): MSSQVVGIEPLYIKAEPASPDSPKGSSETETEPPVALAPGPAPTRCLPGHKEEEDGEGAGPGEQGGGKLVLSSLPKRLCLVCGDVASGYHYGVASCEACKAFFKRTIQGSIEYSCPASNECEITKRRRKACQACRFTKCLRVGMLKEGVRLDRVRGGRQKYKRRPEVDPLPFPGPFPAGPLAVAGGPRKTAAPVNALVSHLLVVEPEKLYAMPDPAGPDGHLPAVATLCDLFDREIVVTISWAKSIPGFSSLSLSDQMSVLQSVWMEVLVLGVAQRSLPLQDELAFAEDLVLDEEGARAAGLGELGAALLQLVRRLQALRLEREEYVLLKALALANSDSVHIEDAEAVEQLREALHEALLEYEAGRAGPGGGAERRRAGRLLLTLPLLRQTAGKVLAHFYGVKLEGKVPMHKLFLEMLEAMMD
# In short: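 HepG2 cells transiently transfected with multiplexed GAL4-UAS reporter units reading chimeric ERRa-Gal4 activity; 24 h compound exposure. Reporter mRNA measured by RT-PCR, 6-FAM labelling, HpaI digest and capillary electrophoresis; gain of signal fitted versus DMSO baseline.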
# [6] = biological target: X-box-binding protein 1 (Homo sapiens) (UniProt P17861); experiment: ATG_Xbp1_CIS: Attagene CIS-FACTORIAL HepG2 Assay for human X-box Binding Protein 1 (XBP1) (AID 2282972); conditions: HepG2 XBP1 cis-element reporter, Attagene multiplex; actives raise or lower the signal
# Chain of X-box-binding protein 1 (Homo sapiens) (P17861 whole entry, looked up): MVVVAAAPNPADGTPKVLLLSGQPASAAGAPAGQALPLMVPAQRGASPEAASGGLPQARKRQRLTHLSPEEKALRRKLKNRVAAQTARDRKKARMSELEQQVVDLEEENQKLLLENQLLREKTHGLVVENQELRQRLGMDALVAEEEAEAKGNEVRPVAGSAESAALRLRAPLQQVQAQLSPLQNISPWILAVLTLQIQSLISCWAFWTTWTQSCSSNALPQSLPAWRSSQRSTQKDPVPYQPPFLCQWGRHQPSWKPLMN
# In short: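 Multiplexed cis-reporter readout in transfected HepG2 liver cells. Exposure lasted 24 hours. Activity in either direction was fitted against DMSO as negative control and baseline.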
# [7] = ATG_GAL4_TRANS: Attagene TRANS-FACTORIAL HepG2 Assay for GAL4 (Internal Marker) (AID 2282976; active = hit-call score of the fitted dose curve at least 0.9, where 1 is the maximum); conditions: HepG2 Attagene TRANS GAL4 internal marker reporter
# In short: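 HepG2 cells transiently transfected with multiplexed GAL4-UAS reporter constructs were dosed for 24 h. Reporter mRNA was measured by RT-PCR, 6-FAM primer extension, HpaI digestion and capillary electrophoresis, and gain of signal was fitted relative to DMSO.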
# [8] = biological target: Nuclear receptor subfamily 1 group I member 3 (Homo sapiens) (UniProt Q14994); experiment: ATG_CAR_TRANS: Attagene TRANS-FACTORIAL HepG2 Assay for human Constitutive Androstane Receptor (CAR) (AID 2282969; active = hit-call score of the fitted dose curve at least 0.9, where 1 is the maximum;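 note: activators raise reporter mRNA above DMSO so AC50 marks induction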); conditions: HepG2 Attagene TRANS-FACTORIAL CAR reporter
# Chain of Nuclear receptor subfamily 1 group I member 3 (Homo sapiens) (Q14994 whole entry, looked up, the tested form may be a part): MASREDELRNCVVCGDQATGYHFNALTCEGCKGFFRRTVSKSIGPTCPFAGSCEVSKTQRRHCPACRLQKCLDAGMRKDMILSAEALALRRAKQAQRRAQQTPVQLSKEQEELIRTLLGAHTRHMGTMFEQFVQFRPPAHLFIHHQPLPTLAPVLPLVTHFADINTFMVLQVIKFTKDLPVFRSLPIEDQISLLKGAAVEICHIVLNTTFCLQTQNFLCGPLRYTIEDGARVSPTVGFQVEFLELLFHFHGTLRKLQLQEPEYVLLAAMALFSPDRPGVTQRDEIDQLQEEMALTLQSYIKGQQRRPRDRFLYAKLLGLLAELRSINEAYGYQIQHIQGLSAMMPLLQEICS
# In short: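 Transiently transfected HepG2, multiplex TRANS reporters (CAR-Gal4 chimera driving GAL4-UAS reporter). 24 h dosing. Readout: reporter transcript by RT-PCR + capillary electrophoresis, fluorescence intensity; positive direction vs DMSO.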
# [9] = ATG_M_19_TRANS: Attagene TRANS-FACTORIAL HepG2 Assay for M19 Transcription Factor (Internal Marker) (AID 2282974; active = hit-call score of the fitted dose curve at least 0.9, where 1 is the maximum); conditions: HepG2 Attagene TRANS-FACTORIAL M19 internal marker reporter
# In short: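 Background-control readout: after 24 h chemical exposure of transfected HepG2 carrying GAL4-driven reporter units, RNA was reverse-transcribed, amplified, fluorescently labeled and sized by capillary electrophoresis; gain-of-signal fit against DMSO.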
compound,measurement,setting,value
CC(C)(C)CC(C)(C)c1ccc(O)c(-n2nc3ccccc3n2)c1,outcome,[1],inactive
same,outcome,[2],inactive
same,AC50,[3],6.7 µM (active)
same,AC50,[4],26.8 µM (active)
CC(=O)CC(C)(C)O,outcome,[1],inactive
same,outcome,[2],inactive
same,outcome,[3],inactive
same,AC50,[4],26.5 µM (active)
same,outcome,[5],inactive
same,outcome,[6],inactive
same,outcome,[7],inactive
CC(C)(C)c1cccc(C(C)(C)C)c1O,AC50,[1],173 µM (active)
same,outcome,[2],inactive
same,outcome,[8],inactive
same,AC50,[4],61.4 µM (active)
same,AC50,[6],144 µM (active)
same,outcome,[7],inactive
CC(=O)NC1(c2cccc(F)c2)CCN(CC[C@@]2(c3ccc(Cl)c(Cl)c3)CN(c3ccccc3)C(=O)CO2)CC1,AC50,[1],8.64 µM (active)
same,outcome,[2],inactive
same,AC50,[3],39.8 µM (active)
same,AC50,[6],25.7 µM (active)
same,outcome,[7],inactive
c1ccc2c(c1)Cc1ccccc1-2,outcome,[1],inactive
same,outcome,[2],inactive
same,outcome,[3],inactive
same,AC50,[4],35.4 µM (active)
same,outcome,[7],inactive
CC(C)(C)c1ccc(O)c(C(C)(C)C)c1,outcome,[1],inactive
same,outcome,[2],inactive
same,outcome,[3],inactive
same,AC50,[8],4.79 µM (active)
same,outcome,[4],inactive
same,outcome,[6],inactive
CCCCCCCCOC(=O)CCCCCCCCC(=O)OCCCCCCCC,outcome,[1],inactive
same,outcome,[2],inactive
same,outcome,[3],inactive
same,outcome,[8],inactive
same,outcome,[4],inactive
same,outcome,[5],inactive
same,outcome,[6],inactive
same,outcome,[7],inactive
CN(C)C=O,outcome,[1],inactive
same,outcome,[2],inactive
same,outcome,[4],inactive
same,outcome,[7],inactive
Oc1cccc(O)c1,outcome,[1],inactive
same,outcome,[2],inactive
same,outcome,[3],inactive
same,outcome,[4],inactive
same,outcome,[9],inactive
same,outcome,[7],inactive
c1ccc2cc3c(ccc4ccccc43)cc2c1,outcome,[1],inactive
same,outcome,[2],inactive
same,AC50,[3],7.85 µM (active)
same,outcome,[3],inactive
same,outcome,[8],inactive
same,AC50,[4],2.44 µM (active) [middle of 4 runs]
same,outcome,[6],inactive
same,outcome,[7],inactive
CN1CCC[C@H]1c1cccnc1,outcome,[1],inactive
same,outcome,[2],inactive
same,outcome,[3],inactive
same,outcome,[8],inactive
same,AC50,[4],61.2 µM (active)
same,outcome,[6],inactive
COC(=O)CCCCC(=O)OC,outcome,[1],inactive
same,outcome,[2],inactive
same,outcome,[3],inactive
same,outcome,[4],inactive
same,outcome,[6],inactive
same,outcome,[7],inactive
CCCCC(CC)COC(=O)CCCCC(=O)OCC(CC)CCCC (stereo unspecified),outcome,[1],inactive
same,outcome,[2],inactive
same,outcome,[3],inactive
same,outcome,[4],inactive
CCCCCCCC(=O)O,outcome,[1],inactive
same,outcome,[2],inactive
same,outcome,[3],inactive
same,outcome,[8],inactive
same,outcome,[4],inactive
same,outcome,[6],inactive
same,outcome,[9],inactive
same,outcome,[7],inactive
CC1=C(/C=C/C(C)=C/C=C/C(C)=C/C(=O)O)C(C)(C)CCC1,AC50,[1],23.7 µM (active) and 102 µM (active)
same,outcome,[2],inactive
same,AC50,[3],6.62 µM (active) and 11.9 µM (active)
same,AC50,[6],44.3 µM (active) and 8.86 µM (active)
COc1cc(CCC(=O)CC(=O)CCc2ccc(O)c(OC)c2)ccc1O,outcome,[1],inactive
same,outcome,[2],inactive
same,AC50,[3],13.7 µM (active)
same,outcome,[8],inactive
same,outcome,[4],inactive
CCc1ccc(CCOc2ccc(CC3SC(=O)NC3=O)cc2)nc1 (stereo unspecified),outcome,[1],inactive
same,outcome,[2],inactive
same,outcome,[3],inactive
same,outcome,[8],inactive
same,outcome,[4],inactive
same,outcome,[6],inactive
same,outcome,[7],inactive
CCCCCCCCCCCCN1CCCC1=O,outcome,[1],inactive
same,outcome,[2],inactive
same,outcome,[3],inactive
same,outcome,[4],inactive
same,outcome,[5],inactive
FC(F)(I)C(F)(F)C(F)(F)C(F)(F)C(F)(F)C(F)(F)I,AC50,[1],11.1 µM (active)
same,outcome,[2],inactive
same,outcome,[3],inactive
same,AC50,[8],45.5 µM (active)
same,AC50,[4],0.00593 µM (active)
COc1ccc([N+](=O)[O-])cc1N,outcome,[1],inactive
same,outcome,[2],inactive
same,outcome,[3],inactive
same,outcome,[4],inactive
same,outcome,[6],inactive
same,outcome,[7],inactive
CC(O)C(=O)O (stereo unspecified),outcome,[1],inactive
same,outcome,[2],inactive
same,outcome,[3],inactive
same,outcome,[8],inactive
same,outcome,[4],inactive
same,outcome,[9],inactive
same,outcome,[7],inactive
OC1CCCCC1,outcome,[1],inactive
same,outcome,[2],inactive
same,outcome,[3],inactive
same,outcome,[4],inactive
same,outcome,[6],inactive
same,outcome,[7],inactive
CCCCCCCCC(=O)O,outcome,[1],inactive
same,outcome,[2],inactive
same,outcome,[4],inactive
